Experimental findings from publication PMC5540273 (PLoS ONE, 2017) are described below.

Usually Kd stands for the concentration at which binding is half-saturated. The low end stands for a tighter complex, the high end for a looser complex.
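Note: kd values determined as follow-up on hits from a single-replicate KINOMEscan panel screen.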

One assay relates to CHEK2.
For the compound `CC(C)c1cc(-c2ccc3c(N)n[nH]c3c2)nc(N)n1` [GSK2250882], the Kd came out at 320 nM. That is a sub-micromolar value.

The compound `CNc1cc(-c2ccc3c(N)n[nH]c3c2)nc(N)n1` [GSK2224810] yielded a Kd of 2000 nM.

As for `COc1ccc(Nc2nccc(NCCNC(=O)Nc3cc(C)ccc3C)n2)cc1` [GSK1379899], the Kd was > 10000 nM.

The subject of the next assay is CIT.
The compound `Fc1ccc(-c2nc[nH]c2-c2ccncc2)cc1` [SB-217360] returned a Kd of 310 nM.

`Fc1ccc(-c2nc3n(c2-c2ccncc2)CCS3)cc1` [GI98581] registered a Kd of 760 nM.

`CNc1nc(-c2ccc3c(N)n[nH]c3c2)cc(N2C[C@@H](C(=O)Nc3ccccc3)CC[C@H]2C)n1` [GSK2298859] gave a Kd of 500 nM.

In turn, `COc1cccc(NC(=O)Nc2ccc(C)c(-c3ccc(C(=O)Nc4ccncc4)cc3)c2)c1` [GSK1398474] yielded a Kd of 280 nM.

Compound `Cc1ccc(NC(=O)Nc2ccccc2F)cc1-c1ccc(C(=O)Nc2ccncc2)cc1` [GSK1398477] yielded a Kd of 570 nM.

Turning to `Fc1ccc(-c2nn3cccc(F)c3c2-c2ccncc2)cc1` [GW475620], the Kd turned out to be 310 nM.

The compound `Cc1ccc(NC(=O)Nc2ccccc2)cc1-c1ccc(C(=O)Nc2ccncc2)cc1` [GSK1398471] showed a Kd of 540 nM.

The compound `Nc1nccc(-c2c(-c3ccc(F)cc3)ncn2C2CCN(Cc3ccccc3)CC2)n1` [SB-219980] gave a Kd of 130 nM.

For the compound `CC[C@@H]1CO[C@H](C(=O)Nc2ccccc2)CN1c1cc(-c2ccc3c(N)n[nH]c3c2)nc(NC)n1` [GSK2376236], the affinity, expressed as Kd, was 200 nM.

In turn, `Cl.Cl.Cl.N#Cc1ccc(CCNc2nccc(-c3cccc(CN4CCNCC4)c3)n2)cc1` [GSK2137462] returned a Kd of 8600 nM.

`Cc1cccc2c(-c3ccncn3)c(-c3ccc(F)cc3)nn12` [GW515532] gave a Kd of 2500 nM.

Regarding `Cc1ccc(NC(=O)Nc2ccc(Cl)cc2)cc1-c1ccc(C(=O)Nc2ccncc2)cc1` [GSK1398472], the Kd turned out to be 430 nM.

Another assay relates to CLK1.
`COc1ccc(CSc2nnc(-c3ccc4nccn4c3)o2)cc1C(F)(F)F` gave a Kd of 70 nM. This lies in the double-digit nanomolar range.

On to `CNCc1ccc2nc(NC(=O)c3ccc(C(C)(C)C)cc3)cn2c1`, for which the Kd is 7500 nM.

In turn, `O=C1NC(=O)C(c2ccc(Cl)cc2)=C1Nc1cccc(Cl)c1` [SB-317651] came in with a Kd of 4400 nM.

Regarding `COc1ccc(CSc2nnc(-c3ccc4ncsc4c3)o2)cc1C(F)(F)F`, binding was put at a Kd of 170 nM.

Consider `Cc1cccc2c(-c3ccncn3)c(-c3ccc(F)cc3)nn12` [GW515532], for which the Kd was > 10000 nM.

As to `CNc1cc(-c2ccc3c(N)n[nH]c3c2)nc(N)n1` [GSK2224810], the Kd amounted to 330 nM.
